EBV LMP1 NFkB: Epstein-Barr LMP1 NF-kappaB reporter inhibition | 350,000 compounds, 0.69% hits | inhibition, % at 12.5 µM | LMP1-induced NF-kappaB luciferase reporter cells, luminescence; in the data active = inhibition above about 41%; inconclusive = no clear call, values can overlap the other calls;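 also: 0% = neutral control wells and 100% = reference inhibitor control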
SRC1 inh: inhibits human SRC1 coactivator. Q15788. HEK293 GAL4-SRC1 luciferase reporter, luminescence. inhibition, % at 3.6 µM. 360,000 compounds, 0.12% hits. AID 588354;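 active = inhibition above the campaign mean plus 3 SD, with each screening campaign given its own cutoff, cut at about 60% in these data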;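 also: 0% = DMSO treated cells and 100% = gossypol at 36 µM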
Shn3 3UTR inh: reduces Shn3 3'UTR luciferase signal in osteoblasts | 360,000 compounds, 0.52% hits | inhibition, % at 12.5 µM | Clone20 osteoblast Shn3 3'UTR firefly luciferase, 24 h;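 active = mean inhibition of at least 75% with every replicate also reaching 75%; inconclusive = mean inhibition at least 75% but some replicate below; inactive = mean inhibition below 75%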;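 also: 0% = median of neutral control wells and 100% = pilot-screen positive control compound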
LRH-1 inv ag: inverse agonists of human LRH-1 (NR5A2); AID 602396; HEK293T StAR-luciferase reporter, LRH-1 transfected, 24 h; inhibition, % at 3.6 µM; 360,000 compounds, 0.13% hits;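 active = inhibition above the mean inhibition of all tested compounds plus 3 SD, cut at about 73% in these data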;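 also: 0% = DMSO wells and 100% = reporter-only cells lacking LRH-1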
Target sequence (O00482 whole entry, looked up): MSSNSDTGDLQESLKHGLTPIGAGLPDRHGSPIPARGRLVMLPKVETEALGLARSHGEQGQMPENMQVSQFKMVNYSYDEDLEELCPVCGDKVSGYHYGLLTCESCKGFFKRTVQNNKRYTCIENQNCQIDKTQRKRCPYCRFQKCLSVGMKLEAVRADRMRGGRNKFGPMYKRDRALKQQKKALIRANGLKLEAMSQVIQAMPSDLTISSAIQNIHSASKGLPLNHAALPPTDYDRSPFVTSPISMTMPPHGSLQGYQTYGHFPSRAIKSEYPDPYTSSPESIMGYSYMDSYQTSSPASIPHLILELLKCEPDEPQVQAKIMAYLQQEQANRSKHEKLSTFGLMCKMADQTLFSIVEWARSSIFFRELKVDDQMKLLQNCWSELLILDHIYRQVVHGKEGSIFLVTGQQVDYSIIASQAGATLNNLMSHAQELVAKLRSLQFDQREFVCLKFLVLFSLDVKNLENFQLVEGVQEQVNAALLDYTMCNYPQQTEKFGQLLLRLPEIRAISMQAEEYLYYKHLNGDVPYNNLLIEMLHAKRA
NCOA2 inhibitor: inhibits human steroid receptor coactivator 2. HEK293 GAL4-SRC2 luciferase reporter, luminescence. inhibition, % at 9 µM. 370,000 compounds, 0.17% hits;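 active = inhibition above the mean inhibition of all tested compounds plus 3 SD, set per campaign, cut at about 52% in these data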;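 also: 0% = DMSO treated cells and 100% = cells given Gossypol at 36 µM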
SRC3 inh: human NCOA3 inhibition; Q9Y6Q9; HEK293 GAL4-SRC3 luciferase reporter, luminescence; inhibition, % at 3.6 µM; 360,000 compounds, 0.17% hits;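 active = inhibition above a per-campaign cutoff, the mean of all compounds plus 3 SD, cut at about 60% in these data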;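 also: 0% = DMSO-treated cells and 100% = gossypol-treated cells at 36 µM; higher means less SRC3-driven luciferase light from the GAL4 reporter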
An asterisk follows results filed as active; ? = inconclusive; . = no result shown; ! = not active in a repeat. A selection: hits, their analogues and other compounds. The true share with any hit is near 1.2%.

SMILES	EBV LMP1 NFkB	SRC1 inh	Shn3 3UTR inh	LRH-1 inv ag	NCOA2 inhibitor	SRC3 inh
N#C/C(=C/c1ccco1)C(N)=S	3	8	-14	-11	-17	4
Cc1ccc(NC(=O)NNS(=O)(=O)c2ccc(Br)cc2)cc1	66*	-8	-3	10	-11	12
COc1ccc(-c2nnc(SCC(=O)NN=Cc3c(O)ccc4ccccc34)n2-c2ccc(OC)cc2)cc1	.	.	.	.	13	.
COc1ccc(C(=O)/C(=C\c2ccco2)N2C=CC=CC2=C(C#N)C#N)cc1	10	2	97*	31	.	-1
COc1ccccc1NC(=S)NN=C(C)c1ccccn1	?	65*	91*	82*	5	45
CC(C)CC(=O)/C(=C/c1ccc(N(C)C)cc1)n1cncn1	4	11	23	10	6	5
O=C(Nc1ccc(NC(=O)c2ccco2)nc1)c1ccco1	45*	-75	-5	-104	-4	-45
Cc1ccc2nc(Cl)c3nnnn3c2c1	-13	-19	97*	-35	.	-12
Cc1cc(C)c2nc(NNC(=O)c3ccc(S(=O)(=O)N4CCc5ccccc5C4)cc3)sc2c1	?	37	93*	23	28	19
Cc1ccc2oc(/N=C(\N)NC(=O)C(C)(C)C)nc2c1	66*	83*	.	83*	81*	86*
O=C(NC1CCCCCCC1)c1cc(COc2ccc3ncccc3c2)on1	49*	24	88*	42	31	35
O=C(CCc1ccccc1)N[C@H]1[C@@H](OC(=O)c2cccnc2)CCC[C@@]12C(=O)N(Cc1ccccc1)c1ccccc12	.	.	.	.	20	.
COc1ccc(CN(C(=O)/C=C/C(=O)c2ccc(OC)cc2O)C(C(=O)NC2CCCCC2)c2ccncc2)cc1 (stereo unspecified)	-2	-5	-2	-19	-7	7
CC(=O)c1cccc(-c2csc3ncnc(Sc4nnnn4C)c23)c1	.	26	95*	4	43	48
CCOC(=O)N1C(=O)C[C@](Sc2ccc(OC)cc2)(C(=O)N2CCCC2)[C@H]1c1ccc(OC)cc1	.	.	.	.	-20	.
Cc1ccc(-c2cc3c(N=O)c4ccccc4c-3n[nH]2)cc1	63*	69*	64	42	61*	73*
CC(C)(C)c1ccc(-n2nc(C#N)c(Cl)cc2=O)cc1	4	-22	98*	-1	27	8
O=C(Cn1nc(C(F)(F)F)c2c1CCC2)NC1CCCCC1	44*	6	0	-16	-22	1
CCCC(=O)N1CCC[C@]2(CC[C@@H](CCC(C)=O)O2)C1	.	.	.	.	-8	.
CC(=O)Nc1nc(-c2ccc3c(c2)CCN3C(=O)C2CC2)c(C)s1	82*	3	-29	15	47	8
COc1cccc(CNC(=O)[C@H]2CCCN2C(=O)[C@H]2CCCN2C(=O)c2ccccc2C(F)(F)F)c1	.	.	.	.	-24	.
CCN1CCN(Cc2ccc(NC(=O)c3ccc(C)c(NC(=O)C(=O)c4c[nH]c5ccccc45)c3)cc2C(F)(F)F)CC1	43*!	-1	?	-15	6	-11
COc1ccc(NC(=O)COC(=O)[C@@H]2CCCN2C(=O)c2cccs2)c(OC)c1	-1	-40	14	-7	13	2
Cc1[nH]n(-c2ccc(Br)cc2)c(=O)c1/C=N/NC(=O)c1ccccc1	47*	-35	85	-33	-14	-51
Cc1ccc(-c2nnc(SCC(=O)Nc3ccc4c(c3)OCCO4)n2-c2ccc(Cl)cc2)cc1	.	.	.	.	6	.
SMILES	EBV LMP1 NFkB	SRC1 inh	Shn3 3UTR inh	LRH-1 inv ag	NCOA2 inhibitor	SRC3 inh
O=C(OCc1ccccc1)N(CCCCN(CCCNCc1ccccc1)C(=O)OCc1ccccc1)CCCNCc1ccccc1	-47	7	99*	-22	2	-7
COc1ccc(C(=O)/C=C/C(=O)N(CC(=O)NC2CCCCC2)Cc2cccs2)c(O)c1	59*	-35	93*	21	-23	5
O=C(Nc1cccc(-c2nc3ccccc3s2)c1)C1=COCCO1	-5	-25	-43	-48	-14	-17
CN1CCN(CCOc2ccc(Cc3ccccc3)cc2)CC1	48*	-2	-11	2	-19	-11
CC(=NNC(=S)N(Cc1ccccn1)Cc1ccccn1)c1cnccn1	81*	-8	95*	-3	1	4
CC(C)NC(=O)N(C)C[C@H]1Oc2c(NS(=O)(=O)c3cn(C)cn3)cccc2C(=O)N([C@H](C)CO)C[C@@H]1C	-2	-1	-1	-7	-31	17
CN1[C@@H](Cc2ccccc2)COc2cc(N3CCCC3)ccc2S1(=O)=O	.	.	.	.	14	.
Cc1cc(O)cc(=O)n1-c1cccc(C(F)(F)F)c1	.	.	.	.	0	.
CC1CCCN(c2cccc3c2S(=O)(=O)N(Cc2cccc(F)c2)[C@@H](C)[C@H](c2ccccc2)O3)C1 (stereo partly specified)	.	.	.	.	-9	.
CC(=O)NC(c1ccco1)c1cc(F)c2cccnc2c1O (stereo unspecified)	32	24	-14	14	24	20
O=C(O)c1cccc(NC(=O)c2cn(-c3ccccc3)nc2-c2ccc(F)cc2)c1	82*	-19	-11	-11	-6	-20
Cc1ccc(S(=O)(=O)N2CCC[C@H]2C(=O)Nc2ccccc2Cl)cc1	0	16	22	12	13	-13
COc1ccc2[nH]c3c(c2c1)CCN[C@]31C(=O)N(Cc2cn(Cc3ccccc3)nn2)c2ccccc21	.	.	.	.	-12	.
CC(C)C[C@H]1COc2cccc(F)c2S(=O)(=O)N1C	.	.	.	.	-23	.
CCN1/C(=C/c2ccc3cc(C)ccc3[n+]2CC)Sc2cc(C)c(C)cc21	11	32	35	68	30	56
O=C(CC(c1ccc(F)cc1)c1ccco1)N1CCOCC1 (stereo unspecified)	61*	-2	1	10	-34	-4
C[C@@H]1C=CCCO[C@]12C(=O)N(Cc1ccc(Br)cc1)c1cccc(Br)c12	.	.	.	.	2	.
Cc1ccc(-n2c(SCC(=O)NN=Cc3ccc(-c4ccccc4)cc3)nnc2-c2ccccc2)cc1	.	.	.	.	-10	.
C/C(=N\Nc1nc2ccccc2[nH]1)c1cc2ccccc2o1	-23	-49	-27	-23	-56	-22
O=C(N/C(=C/c1ccc(Cl)cc1)c1nc2ccccc2[nH]1)c1ccco1	-29	-1	6	-18	5	3
CC(OC(=O)/C=C/c1ccco1)C(=O)Nc1cccc([N+](=O)[O-])c1 (stereo unspecified)	0	-30	25	1	15	-7
CCOc1ccc(NC(=O)CCc2nnc3ccc(N4CCC5(CC4)OCCO5)nn23)cc1	48*	1	-29	12	-5	-4
Cc1cc(C)cc(C(=O)OCCCN(C)C2CN(Cc3cn(Cc4ccccc4C(F)(F)F)nn3)S(=O)(=O)C2)c1 (stereo unspecified)	.	.	.	.	10	.

Screening data (PubChem BioAssay)
